Measurements published in PubChem BioAssay AID651719 (The Scripps Research Institute Molecular Screening Center, 2012).
Hit rate of the full screen: of about 360,000 compounds, about 1,600 (0.44%) were called active. Many of the other results were omitted from the sample, so actives are more common in it than they were. A number with no mark means an inactive call.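 How the source made its calls: active means inhibition above the screen-wide average plus 3 SD (cut at about 13% in these data); inactive means the rest.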

What follows are compounds tested against Galanin receptor type 3 (Homo sapiens) (UniProt O60755) (assay: blockers of human galanin receptor 3 – cell-based, fluorescence readout, primary screen (AID 651719;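 further: forskolin and galanin both at EC90 stimulate the cells; cAMP rise reported by CNG channel membrane potential dye signal; 0% = forskolin plus galanin with DMSO and 100% = forskolin alone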)). Details: HEK293 GalR3-CNG cAMP membrane potential fluorescence; at 3 µM; active compounds read high; galR3 body fused to GalR1 C-terminus.
Chain of Galanin receptor type 3 (Homo sapiens) (O60755 1-299 limits assumed): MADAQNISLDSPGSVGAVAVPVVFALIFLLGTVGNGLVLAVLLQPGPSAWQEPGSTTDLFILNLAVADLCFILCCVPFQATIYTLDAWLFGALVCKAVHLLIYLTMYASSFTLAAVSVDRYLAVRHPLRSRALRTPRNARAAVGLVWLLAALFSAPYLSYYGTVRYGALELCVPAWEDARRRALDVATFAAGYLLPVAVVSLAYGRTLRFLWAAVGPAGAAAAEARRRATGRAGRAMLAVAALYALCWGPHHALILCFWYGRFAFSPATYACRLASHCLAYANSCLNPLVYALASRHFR

Which inhibition does the source give for `COCc1[nH]nc2c1C(c1ccccc1)N(c1ccccc1)C2=O` (stereo not drawn) here?
Its inhibition is -6.8%.

With `COc1cccc(-c2cc(CNC(=O)[C@@H](Cc3ccccc3)NC(=O)[C@H]3O[C@@H](n4cnc(C(N)=O)n4)[C@H](O)[C@@H]3O)no2)c1` as the compound, how does the inhibition read?
The inhibition was -7.28%.

How did the inhibition turn out when `Cc1cccc(N2CCN(C(c3ccccc3)c3nnnn3CC3CCCO3)CC2)c1C` (stereo not drawn) was run?
The inhibition was -2.6%.

How did the inhibition turn out when `O=S1(=O)c2c(cccc2N2CCCC2)O[C@H](COCc2ccccc2)CN1C1CC1` was run?
Its inhibition is -3.31%.

With `O=C(NCc1ccccc1)[C@@H]1CCCN1C(=O)[C@@H](NS(=O)(=O)c1ccc(F)cc1F)C1CCCCC1` as the compound, how does the inhibition read?
Its inhibition is -7.14%.

Which inhibition does the source give for `CNC(=O)NC(=O)CSc1nnc(-c2ccc(F)cc2)n1CC1CCCO1` (stereo not drawn) here?
The inhibition was 29.6% (active).

Which inhibition does the source give for `CSc1nc(N)c(C#N)c(-c2ccccc2Cl)c1C#N` here?
The inhibition was 13.6% (active).

How did the inhibition turn out when `O=C(Nc1c(Cl)c(C2CC2)nn1-c1ccccc1)C(Cl)(Cl)Cl` was run?
The inhibition was -6.45%.

`O=C(N[C@H](C(=O)N1CCC[C@H]1C(=O)NCCc1ccccc1Cl)c1ccccc1)c1ccccc1` was tested. Which inhibition did it give?
The inhibition was -7.99%.

With `COC(=O)[C@]12C[C@H](CC(=O)NCc3ccc(C)o3)C(=O)N(CCC3=CCCCC3)C1=C[C@H](C(C)(C)C)O[C@@H]2C` as the compound, how does the inhibition read?
The inhibition was -7.34%.

Which inhibition does the source give for `COc1cc2c(cc1OC)C(c1cccc([N+](=O)[O-])c1)=NCC2` here?
Its inhibition is 13.9% (active).

With `COc1ccccc1-c1c(C#N)c(N)nc2c1CCC2` as the compound, how does the inhibition read?
Its inhibition is -3.19%.

`Fc1cccc2ncnc(OCc3ccccc3)c12` was tested. Which inhibition did it give?
The inhibition was -3.41%.

For `Nc1nc2c(ncn2[C@@H]2O[C@H](C(=O)N[C@H](Cc3ccccc3)C(=O)NCC3CCCCC3)[C@@H](O)[C@H]2O)c(=O)[nH]1`, which inhibition is on record?
Its inhibition is -7.48%.

For `CN(Cc1cnccn1)C(=O)c1cc(COc2cccc(C(F)(F)F)c2)on1`, which inhibition is on record?
The inhibition was -2.96%.

With `COc1cc2c(cc1OC)C(Cc1cc(OC)c(OC)cc1[N+](=O)[O-])=NCC2` as the compound, how does the inhibition read?
Its inhibition is -6.44%.

For `COc1ccc(OC)c(C(=O)NC2CCCc3c2cnn3-c2cc(C)cc(C)c2)c1` (stereo not drawn), which inhibition is on record?
The inhibition was -8.72%.

`COc1ccc(NS(=O)(=O)c2ccc(C(=O)Nc3c(C)n(C)n(-c4ccccc4)c3=O)cc2)cc1` was tested. Which inhibition did it give?
Its inhibition is -0.08%.

How did the inhibition turn out when `c1coc(CNc2ncnc3ccccc23)c1` was run?
The inhibition was 82.2% (active).

How did the inhibition turn out when `CCOc1ccc(Br)cc1CSC(=N)N` was run?
Its inhibition is 58.7% (active).

`COc1ccc(C2CC(=O)Nc3sc(=N)c4c(N)c(C#N)c(N)nc4c32)cc1OC` (stereo not drawn) was tested. Which inhibition did it give?
Its inhibition is 64.7% (active).

For `CCc1ccc(C2=CC(=O)CC(C)(C)C2=O)cc1`, which inhibition is on record?
Its inhibition is -5.55%.

For `Cc1ccc(F)cc1NC(=O)Cc1nn(C)c(=O)c2ccccc12`, which inhibition is on record?
The inhibition was 41.5% (active).

With `CCCCCCCCN1C(=O)[C@@H](CC(=O)NCc2ccc(C)o2)C[C@@]2(C(=O)OC)C1=C[C@H](C(C)(C)C)O[C@@H]2C` as the compound, how does the inhibition read?
The inhibition was -4.99%.

For `CCc1ccc(-c2nc(SCC(=O)NC3CCCC3)n[nH]2)cc1`, which inhibition is on record?
The inhibition was 24.9% (active).

How did the inhibition turn out when `Clc1cccc2c1C1CC2CCN1Cc1ccccc1` (stereo not drawn) was run?
Its inhibition is -7.78%.

How did the inhibition turn out when `CC1CCN(C(=O)c2ncn3c2C(=O)N[C@@H](C)C3)CC1` was run?
The inhibition was -3.89%.

For `COC(=O)C1=C(C)N(Cc2ccccc2C(F)(F)F)C(=NCc2ccc(OC)cc2)NC1c1cccc(C(F)(F)F)c1` (stereo not drawn), which inhibition is on record?
Its inhibition is -3.7%.

`C#CCN([C@@H](C)C(=O)OCC)S(=O)(=O)c1ccc(Br)cc1F` was tested. Which inhibition did it give?
Its inhibition is -6.91%.

Which inhibition does the source give for `CCOc1ccc(Br)cc1S(=O)(=O)N1CCC(C(=O)O)CC1` here?
The inhibition was -0.52%.

For `CC1CCCN(c2cccc3c2S(=O)(=O)N(Cc2ccc(F)cc2)[C@@H](C)[C@H](c2ccccc2)O3)C1` (stereo partly drawn), which inhibition is on record?
Its inhibition is -4.47%.

How did the inhibition turn out when `COC(=O)c1ccccc1NC(=O)CSc1n[nH]c(-c2ccncc2)n1` was run?
The inhibition was -2.72%.

`C=CC1=CCN(S(=O)(=O)C(C)(C)C)[C@@H]1CCO` was tested. Which inhibition did it give?
Its inhibition is -6.58%.

Which inhibition does the source give for `Cc1cc(C)c(C#N)c(SCc2[nH]nc3c2C(c2ccccc2)C(C#N)=C(N)O3)n1` (stereo not drawn) here?
Its inhibition is 34.7% (active).

With `CCCCCCCCn1c2c(c(=N)c3c1CCC3)CCCC2` as the compound, how does the inhibition read?
The inhibition was 30.2% (active).

How did the inhibition turn out when `Cc1nc2ccccc2cc1OCc1ccc(F)cc1` was run?
Its inhibition is 80% (active).

For `Cn1c(CN2CCOCC2)nc2cc(NC(=O)c3ccc(Cl)cc3)ccc21`, which inhibition is on record?
The inhibition was 74.6% (active).

With `COC(=O)c1ccc(CN2C(=O)[C@]3(OCCC=C[C@H]3C)c3c(Br)cccc32)cc1` as the compound, how does the inhibition read?
Its inhibition is -6.8%.

With `CCN1C(=O)N[C@@H]2C[C@H](C(=O)N3CCCC3)[C@H](C)[C@H](c3ccccc3)C[C@@H]21` as the compound, how does the inhibition read?
The inhibition was -5.5%.

`Cc1ccc(S(=O)(=O)N2CCN(C(=O)COC(=O)c3c(C)cc(C)cc3C)CC2)c(C)c1` was tested. Which inhibition did it give?
The inhibition was 14.7% (active).

How did the inhibition turn out when `O=C(NNC(=O)c1ccc(-n2cncn2)c([N+](=O)[O-])c1)c1ccccc1` was run?
Its inhibition is -6.89%.

`COC(=O)[C@]12C[C@H](CC(=O)NCc3ccc(OC)c(OC)c3)C(=O)N(Cc3ccccc3)C1=C[C@H](C(C)C)O[C@@H]2C1CC1` was tested. Which inhibition did it give?
The inhibition was 3.98%.

Which inhibition does the source give for `Nc1nonc1-n1nnc(C(=O)N/N=C/c2cc(Br)ccc2O)c1CSC1=NCCS1` here?
The inhibition was 76.9% (active).

Which inhibition does the source give for `O=C(Cc1ncc(C(F)(F)F)cc1Cl)Nc1cccc(Br)c1` here?
Its inhibition is 2.24%.

`COC(=O)c1cc2c(c3c4ccccc4n(S(=O)(=O)c4cccc(C)c4)c13)C(=O)N(Cc1ccccc1)C2` was tested. Which inhibition did it give?
Its inhibition is -7.5%.

Which inhibition does the source give for `COCc1cc(N2CCN(C(=O)OC(C)(C)C)C[C@@H]2C)ccc1N1CCN(Cc2ccccc2)[C@H](C)C1` here?
The inhibition was -0.36%.

With `COC(=O)C1=C(C)NC(=S)NC1c1ccc(OC)cc1` (stereo not drawn) as the compound, how does the inhibition read?
The inhibition was -6.49%.

`Cc1ccc(S(=O)(=O)N2CCCCC2)cc1NC(=O)[C@@H]1CCCN1C(=O)c1cccs1` was tested. Which inhibition did it give?
Its inhibition is -1.7%.

How did the inhibition turn out when `Nc1nc2c(ncn2[C@@H]2O[C@H](C(=O)N[C@@H](Cc3ccccc3)C(=O)NCc3ccccc3)[C@@H](O)[C@H]2O)c(=O)[nH]1` was run?
Its inhibition is -5.49%.

With `Nc1[nH]c(C(=O)c2ccc(Br)cc2)c(-c2ccc3c(c2)OCO3)c1C(=O)NCCc1c[nH]c2ccccc12` as the compound, how does the inhibition read?
Its inhibition is -6.84%.

With `CC(C)(C)NCc1cc(Br)ccc1OC1CCCC1` as the compound, how does the inhibition read?
The inhibition was -9.54%.

For `Cc1[nH]nc2c1C(c1ccc(Br)cc1)NC2=O` (stereo not drawn), which inhibition is on record?
The inhibition was -4.49%.

`CCc1c(C)nc(SCC(=O)NC2CCCC2)[nH]c1=O` was tested. Which inhibition did it give?
Its inhibition is -6.61%.

How did the inhibition turn out when `COC(=O)c1c(-c2ccc(OC)cc2)c2c(c3c4cc(OC)ccc4n(S(=O)(=O)c4ccc(F)cc4)c13)C(=O)N(C)C2` was run?
The inhibition was -4.47%.

How did the inhibition turn out when `COC(=O)c1nc(NC(=O)c2ccc(C(C)(C)C)cc2)n[nH]1` was run?
Its inhibition is -1.62%.

How did the inhibition turn out when `CCOC(=O)c1c(NC(=O)CSc2nnc(Cc3csc(N)n3)n2C)sc(C)c1C` was run?
The inhibition was -6.84%.

With `CC(C)(CNC(=O)c1ccc(Cl)c(S(=O)(=O)N2CCc3ccccc3C2)c1)N1CCOCC1` as the compound, how does the inhibition read?
Its inhibition is 98.3% (active).

`Cc1ccc(S(=O)(=O)NC(=O)c2cccc(C)c2)cc1` was tested. Which inhibition did it give?
Its inhibition is -0.66%.

`Nc1ncnc2c1ncn2[C@@H]1O[C@H](C(=O)N[C@@H](CCc2ccccc2)C(=O)NCC(=O)N2CCOCC2)[C@@H](O)[C@H]1O` was tested. Which inhibition did it give?
Its inhibition is -4.93%.

`CSc1ccc(Oc2cccc3c2S(=O)(=O)N([C@H](C)c2ccccc2)C[C@@H](COCc2ccccc2)O3)cc1C` was tested. Which inhibition did it give?
Its inhibition is -3.93%.

With `COCCNc1nc(N)c([N+](=O)[O-])c(N2CCCCCC2)n1` as the compound, how does the inhibition read?
The inhibition was -10.6%.

Which inhibition does the source give for `COc1ccc(C2Nc3ccccc3C(=O)N2c2ccc(Cl)cc2)cc1Cn1cc([N+](=O)[O-])cn1` (stereo not drawn) here?
The inhibition was 28.1% (active).

How did the inhibition turn out when `CN(CC(=O)Nc1ccc(Cl)c(C(F)(F)F)c1)C(=O)CCC(=O)c1ccccc1` was run?
The inhibition was -4.03%.

`COc1ccc(C(=O)NC2CCCc3c2cnn3-c2cccc(C)c2C)c(OC)n1` (stereo not drawn) was tested. Which inhibition did it give?
Its inhibition is 4.34%.

With `O=C(NS(=O)(=O)c1cccs1)[C@H]1O[C@@H](n2ccc(=O)[nH]c2=O)[C@H](O)[C@@H]1O` as the compound, how does the inhibition read?
Its inhibition is -5.05%.

Which inhibition does the source give for `CC(=O)C1=C(C)N(Cc2ccc(Cl)cc2)C(=S)NC1c1ccc(F)cc1` (stereo not drawn) here?
The inhibition was -2.41%.

How did the inhibition turn out when `Cc1ccccc1C(=O)N[C@H](C(=O)N1CCC[C@H]1C(=O)NCc1ccccc1)C(C)C` was run?
The inhibition was -4.85%.

`Nc1ncnc2c1ncn2[C@@H]1O[C@H](C(=O)N2CCSC2)[C@@H](O)[C@H]1O` was tested. Which inhibition did it give?
The inhibition was -5.85%.

Which inhibition does the source give for `C[C@@H]1ON(C)[C@H]2C[C@H]3c4cc(N5CCOCC5)ccc4CCN3C[C@@H]12` here?
Its inhibition is -4.65%.

How did the inhibition turn out when `COCc1c(C(=O)N/N=C\c2cccnc2)nnn1-c1nonc1N` was run?
The inhibition was -5.53%.

`CCOC(=O)c1c(NC(=O)CSc2nnc(CNc3ccc(C)cc3C)o2)sc(C)c1C` was tested. Which inhibition did it give?
Its inhibition is -5.1%.

With `COc1ccc(Cl)cc1NC(=O)[C@@H]1CCCN1C(=O)c1cccs1` as the compound, how does the inhibition read?
Its inhibition is -4.08%.

For `O=C1COc2ccc(C(=O)COC(=O)CCOc3ccccc3)cc2N1`, which inhibition is on record?
Its inhibition is -1.45%.

Which inhibition does the source give for `C[C@H](O)[C@@H]1C(=O)N2CCc3c([nH]c4c(-c5ccc6c(c5)OCO6)cccc34)[C@@H]2C[C@@H]1N(C)C(=O)c1ccco1` here?
The inhibition was -7.36%.

`C[C@H]1CN([C@@H](C)CO)C(=O)CCCn2nncc2CO[C@@H]1CN(C)C(=O)Nc1ccc(N2CCN(C)CC2)cc1` was tested. Which inhibition did it give?
Its inhibition is -5.34%.

`COC(=O)c1c(-c2ccc(OC)cc2)c2c(c3c4ccccc4n(S(=O)(=O)c4ccc(C)cc4)c13)C(=O)N(C)C2` was tested. Which inhibition did it give?
Its inhibition is -6.49%.

Which inhibition does the source give for `CC(C)c1c(C(=O)N/N=C/c2ccccc2C(=O)O)nnn1-c1nonc1N` here?
Its inhibition is -9.07%.

With `COC(=O)[C@]1(Cc2ccccc2)NC=C(C(=O)c2ccccc2)[C@@H]1c1cccc(OC)c1` as the compound, how does the inhibition read?
The inhibition was -6.78%.
